According to PubChem BioAssay AID651725 (National Center for Advancing Translational Sciences (NCATS), 2012):
Screen size: about 360,000 compounds; about 2,000 (0.56%) were called active. Inconclusive results (about 2%) are left out. Cut-off read from the data, not from the text of the source: active = activity change below about -65%; inconclusive = mostly about -30% to -63%; inactive = weaker than that. Many of the other results were omitted from the sample, so actives are more common in it than they were.

Target: Homeobox protein SIX1 (Homo sapiens) + Protein phosphatase EYA2 (Homo sapiens) (UniProt Q15475+O00167)
Assay: qHTS Assay for Inhibitors of the Six1/Eya2 Interaction
Details: AlphaScreen GST-Six1/His-Eya2 binding, biochemical; hits give low values
Procedure, shortened: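 AlphaScreen luminescence read after one hour at 37 °C in darkness. Pin-transferred compounds met GST-Six1 and His-Eya2 protein (5X stock 250 nM/500 nM) plus glutathione donor and Ni-chelate acceptor beads (5X, 50 ug/mL).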
% is set by controls: 0 for no effect and ±100 for the full control effect.

Homeobox protein SIX1 (Homo sapiens) + Protein phosphatase EYA2 (Homo sapiens), sequence (O00167 whole entry, looked up): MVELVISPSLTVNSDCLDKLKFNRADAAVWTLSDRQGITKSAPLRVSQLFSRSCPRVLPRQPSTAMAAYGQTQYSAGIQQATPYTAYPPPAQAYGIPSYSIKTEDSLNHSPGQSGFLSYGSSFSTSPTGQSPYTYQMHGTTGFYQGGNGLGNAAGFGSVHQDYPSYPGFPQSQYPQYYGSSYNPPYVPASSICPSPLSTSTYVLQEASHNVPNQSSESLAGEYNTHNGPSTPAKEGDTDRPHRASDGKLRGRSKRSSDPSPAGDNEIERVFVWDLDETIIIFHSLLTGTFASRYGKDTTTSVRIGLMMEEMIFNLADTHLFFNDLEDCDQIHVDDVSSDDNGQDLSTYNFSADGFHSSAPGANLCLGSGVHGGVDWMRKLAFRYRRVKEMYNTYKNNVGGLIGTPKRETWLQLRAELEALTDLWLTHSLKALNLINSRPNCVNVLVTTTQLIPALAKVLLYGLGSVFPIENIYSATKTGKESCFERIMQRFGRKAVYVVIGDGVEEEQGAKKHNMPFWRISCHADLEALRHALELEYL
Homeobox protein SIX1 (Homo sapiens) + Protein phosphatase EYA2 (Homo sapiens), sequence (Q15475 whole entry, looked up): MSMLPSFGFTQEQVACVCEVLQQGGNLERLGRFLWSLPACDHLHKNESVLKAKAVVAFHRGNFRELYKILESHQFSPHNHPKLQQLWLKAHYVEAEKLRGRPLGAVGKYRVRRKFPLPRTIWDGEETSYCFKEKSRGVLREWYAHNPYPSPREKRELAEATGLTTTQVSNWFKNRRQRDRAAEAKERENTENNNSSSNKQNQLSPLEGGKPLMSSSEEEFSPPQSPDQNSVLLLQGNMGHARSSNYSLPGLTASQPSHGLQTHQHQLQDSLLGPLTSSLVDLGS

SMILES	activity change
COCCNC(=O)C1C(=O)Nc2ccccc2C(=O)N1c1ccc2c(c1)OCCO2 (centres undefined)	7.33% (inactive)
O=[N+]([O-])c1cccc(S(=O)(=O)NCc2ccccn2)c1	-5.71% (inactive)
NN=C(NN=Cc1ccccc1)c1ccccc1	15.8% (inactive)
CC1CCN(S(=O)(=O)c2ccc3[nH]c(=O)ccc3c2)CC1	-0.516% (inactive)
COc1ccc(C(C(=O)NCc2ccccc2)n2c(=O)c(-c3ccccc3)nc3ccccc32)cc1 (centres undefined)	0.529% (inactive)
O=C(COc1ccccc1F)Nc1nc(-c2ccccn2)cs1	-84.1% (active)
Cc1cc(C)n2c(Nc3c(C)cccc3C)c(CCc3ccccc3)nc2n1	-0.972% (inactive)
CC(C)(C)OC(=O)NCCCCCNC(=O)c1nc[nH]c1C(=O)NCc1ccccc1	-0.665% (inactive)
CCCc1c(-c2ccccc2F)ncn1Cc1ccccc1OC	-11.2% (inactive)
CCOc1cc(N2CCOCC2)c(OCC)cc1NC(=O)COc1cccc2cccnc12	-66.8% (active)
COc1ccc(NC(=O)C(c2ccncc2)n2c(=O)c(-c3cc4ccccc4[nH]3)nc3ccccc32)cc1 (centres undefined)	18.4% (inactive)
C=CCOCCN(C)C1=NS(=O)(=O)c2ccccc21	-3.42% (inactive)
CN1CCN(C(=O)c2ccc(NC(=O)c3ccc(Br)o3)cc2)CC1	1.67% (inactive)
O=C(Nc1ccc(F)cc1)C(CCc1ccccc1)N1CCN(CC(=O)N2CCCC2)CC1 (centres undefined)	1.59% (inactive)
O=c1/c(=C/c2ccc(CNS(=O)(=O)c3ccccc3)o2)sc2n1CCN=2	-74.2% (active)
O=C1CCC/C(=N\NC(=O)NC2CCCCC2)C1	4.54% (inactive)
Cc1nc(N)sc1N=Nc1c(C)n(C)n(-c2ccccc2)c1=O	-66.7% (active)
Cc1ccc(Cn2cc(CN3CC(N4CCN(C)CC4)CS3(=O)=O)nn2)cc1 (centres undefined)	2.69% (inactive)
O=[N+]([O-])c1ccccc1S(=O)(=O)Nc1cccc2cccnc12	-91.7% (active)
Cc1ccc2cc(C#N)c(NCCNC(=S)NCCCN3CCOCC3)nc2c1	-1.85% (inactive)
NCCCCCC(=O)N/N=C/c1ccc2nccnc2c1	4.58% (inactive)
Cc1ccc(-n2c(SCC(=O)NCCC3=CCCCC3)nc3n[nH]c(C)c3c2=N)cc1Cl	-17.6% (inactive)
COc1cccc(-n2c(SCC(=O)NC3CCCCC3)nc3n[nH]c(C)c3c2=N)c1	-66.7% (active)

SMILES	activity change
COc1ccc(N(CCC#N)S(=O)(=O)c2ccc(Cl)cc2)cc1	3.78% (inactive)
O=S(=O)(NCc1ccccc1)c1ccc(S(=O)(=O)N2CCCC2)cc1	0% (inactive)
Cc1cc(NC(=O)CSc2nnc(-c3ccc(Cl)s3)o2)no1	-86.8% (active)
CN1C(c2ccc(F)cc2)=CS/C1=C(/C#N)c1nnc2n1-c1ccccc1SC2	-14.2% (inactive)
COc1ccc(Cc2nnc(N/N=C/c3ccccc3O)[nH]c2=O)cc1OC	-85.7% (active)
Cc1nn(C)cc1C(=O)NNC(=S)Nc1ccc(Cl)cc1	0.473% (inactive)
Cc1cccc(C)c1NC(=O)C(c1cccc(F)c1)N1CCN(C)CC1 (centres undefined)	1.36% (inactive)
Cc1c(NC(=O)CSc2cccc3cccnc23)c(=O)n(-c2ccccc2)n1C	-90.9% (active)
Cc1ccc(S(=O)(=O)N(CC(=O)N/N=C/c2ccc(F)cc2)c2cccc3cccnc23)cc1	-0.495% (inactive)
CCOC(=O)[C@]12CCCC=C1N(CCC1=CCCCC1)C(=O)[C@H](CC(=O)NCCCOC)C2	-3.1% (inactive)
CCCCCNC(=O)C(c1ccc(OC)cc1)n1c(=O)c(-c2ccccc2)nc2ccccc21 (centres undefined)	5.06% (inactive)
CCOc1cc(N2CCOCC2)c(OCC)cc1NC(=O)COC(=O)[C@H](Cc1c[nH]c2ccccc12)NC(C)=O	0.0588% (inactive)
O=[N+]([O-])c1ccc2nc(-c3ccccn3)[nH]c2c1	-72.6% (active)
COc1cccc(CN(C)C(=O)CC[C@H]2O[C@@H](n3cnc4c(NC(=O)c5ccccc5)ncnc43)[C@H](O)[C@@H]2O)c1	-3.33% (inactive)
Cc1cccc(N(CC(=O)N2CCCC2)S(C)(=O)=O)c1C	7.01% (inactive)
O=C(CCCO)N/N=C/c1cc(Br)ccc1O	-68.6% (active)
COC(=O)[C@]12CCCCC=C1N(Cc1ccco1)C(=O)[C@H](CC(=O)NCC1CCCCC1)C2	4.18% (inactive)
CCN(CC)C(=O)CSc1nc2ccccc2o1	6.18% (inactive)
COc1ccc(Cc2nnc(SC)[nH]c2=O)cc1	0.132% (inactive)
COc1ccc(CC(=O)Nc2ccccc2NC(=O)c2ccco2)cc1OC	-2.61% (inactive)
O=C(NCCN1C(=O)C2C3C=CC(C3)C2C1=O)Nc1ccccn1 (centres undefined)	2.02% (inactive)
S=C(NN=Cc1ccccn1)Nc1ccccn1	-91.9% (active)
Cc1cc(=O)oc2cc(OCC(=O)N3CCN(c4ccc(F)cc4)CC3)c(Cl)cc12	3.08% (inactive)

SMILES	activity change
COC(=O)[C@@]12C[C@@H](CC(=O)N3CCC(c4ccccc4)CC3)C(=O)N(Cc3ccccc3)C1=CCC(C)(C)C2	-15.9% (inactive)
CCOC(=O)c1ccc(N/C(=N/S(=O)(=O)c2ccccc2)c2ccccc2)cc1	-27.6% (inactive)
COC(=O)C1(C(=O)OC)C[C@H](c2ccccc2)N(Cc2ccccc2OC)[C@@H]1c1ccccc1	1.28% (inactive)
CC(C)(C)C(=O)CSc1nc2ccccc2o1	10% (inactive)
COc1ccc(/C=N/Nc2nc(-c3ccc(C)cc3)c(C#N)c(=O)[nH]2)cc1	1.97% (inactive)
CC(=O)c1cc(CN2CCC(n3nccc3NC(=O)c3ccccc3Cl)CC2)cs1	-1.64% (inactive)
CC1CN(C(=O)c2cccc(NS(=O)(=O)c3ccc(Br)cc3)c2)CC(C)O1 (centres undefined)	-2.46% (inactive)
CC(C)c1cc(Cn2c3ccccc3c(=O)n2C(C)Cn2cc(C3CC3)nn2)on1 (centres undefined)	4.06% (inactive)
COc1ccc(/C=N/N(C)C2=NS(=O)(=O)c3ccccc32)cc1OC	-67.9% (active)
C=C1C(=O)OC2C1CCC(C)=CCCC1(C)OC21 (centres undefined)	10.7% (inactive)
O=C(Oc1cccnc1)c1cc2ccccc2oc1=O	-76% (active)
Cn1c(N)c(C(=O)COC(=O)c2ccc3ccccc3c2)c(=O)n(C)c1=O	-0.607% (inactive)
COC(=O)C[C@@H]1C=C[C@@H](NS(=O)(=O)c2cccc(OC)c2)[C@@H](CO)O1	-2.42% (inactive)
CCOc1ccc(CN2CCN(Cc3ccon3)CC2CCO)cc1 (centres undefined)	5.89% (inactive)
C=CCn1c(COc2cccc3cccnc23)nnc1SCC(=O)OC	0.499% (inactive)
O=C(N/N=C/c1cc([N+](=O)[O-])ccc1O)/C(=C\c1cccs1)NC(=O)c1ccccc1	-90.3% (active)
O=C(Oc1ccc(C(=S)N2CCOCC2)cc1)c1ccc(F)cc1	-91.7% (active)
COc1ccc(C(=O)Nc2c(N)nc(SCC(=O)Nc3ccc(C(C)=O)cc3)[nH]c2=O)cc1	-14.2% (inactive)
CCCC[C@@H]1CN=C(N)N1CCc1cc(C(F)(F)F)cc(C(F)(F)F)c1	16.6% (inactive)
O=C(CCC(=O)N/N=C/c1ccc(Br)o1)N/N=C/c1ccc(Br)o1	0.575% (inactive)
Cc1cccc(-n2cnc(C(=O)Nc3cccnc3)c2)n1	26.5% (inactive)
C/C(=N\Nc1cccc(C(=O)O)c1)c1ccc2c(c1)Nc1ccccc1S2	-18.9% (inactive)
COC(=O)C[C@H]1C=C[C@@H](NS(=O)(=O)c2ccc(C)cc2)[C@@H](CO)O1	-7.03% (inactive)

SMILES	activity change
CCC(C)CN1C(=O)CN(S(C)(=O)=O)CC1(C)C(=O)Nc1ccc2c(c1)OCCO2 (centres undefined)	16.6% (inactive)
Nc1nnnn1/N=C/c1cccc(Br)c1	-1.52% (inactive)
Cn1cncc1COC(=O)c1ccc(Cl)cc1	-6.11% (inactive)
CCCNC(=O)C[C@@H]1CC[C@@H]2[C@H](COC[C@H](O)CN2C(=O)c2cc(Cl)cc(Cl)c2)O1	9.3% (inactive)
O=C(NC1CCCCC1)C(c1cc2ccccc2o1)n1c(=O)c(-c2ccco2)nc2ccccc21 (centres undefined)	6.65% (inactive)
COC(=O)[C@]12CCCCC=C1N(Cc1ccco1)C(=O)[C@H](CC(=O)NCCCCc1ccccc1)C2	-13.7% (inactive)
Cc1ccc(-c2ccc(C3=CC(=O)CC(C)(C)C3=O)cc2)cc1	-1.02% (inactive)
CCOc1cccc(/C=N/N2C(=O)CSC2=S)c1O	-92.8% (active)
COc1cccc(-c2ccc3c(c2)S(=O)(=O)c2cccc(C(=O)O)c2C3=O)c1OC	-5.18% (inactive)
O=C(CSc1nnc(-c2ccncc2)o1)Nc1cccc(Cl)c1	-1.81% (inactive)
COc1cccc(-n2c(SCC(=O)NC3CCS(=O)(=O)C3)nc3ccccc3c2=O)c1 (centres undefined)	-0.378% (inactive)
CC(=O)N1CCCc2cc(S(=O)(=O)N3CCCC(C(=O)N4CCN(c5cccc(Cl)c5)CC4)C3)ccc21 (centres undefined)	-12.9% (inactive)
Cc1cc(C(=O)N/N=C/c2cc([N+](=O)[O-])cc(C)c2O)n[nH]1	-77.5% (active)
COc1ccc(NC(=O)C/C(C)=N/NC(=O)c2cnccn2)cc1Cl	-8.49% (inactive)
CCOc1ccc(CCN2C(=O)C(=O)N([C@@H](CC(C)C)CN3CCC[C@H]3CN3C(=O)C(=O)NC[C@@H]3Cc3ccccc3)C[C@@H]2CC(C)C)cc1	-1.05% (inactive)
COc1ccccc1Cc1c(-c2ccc(Cl)cc2)nc2c3ccccc3ccn12	9.04% (inactive)
O=C(Nc1ccc(C(=O)O)cc1)/C(=C/c1ccc([N+](=O)[O-])cc1)NC(=O)c1ccccc1	-4.68% (inactive)
CCNC(=S)N1CCN(c2ncccn2)CC1	1.47% (inactive)
OCCC#Cc1ccc(N2C(c3ccsc3)=Cc3ccc(F)cc3C2c2c[nH]c3ccccc23)cc1 (centres undefined)	-7.53% (inactive)
Cc1nc2ccccc2n1CC(=O)N/N=C/c1cccs1	-11.4% (inactive)
